Results reported in ChEMBL document CHEMBL4513146, “CO-ADD screening of Karazin Kharkiv National University (Ukraine) compounds”.
Measured potencies and affinities stand elsewhere.

Assays:
[1] = system: Staphylococcus aureus; details: Concentration 32 ug.mL-1;; ASSAY_TEST Inhibition of Bacterial Growth; detection method Absorption (OD600); MEDIA CAMHB; plate type 384well; NBS; CORNING #3640; time 18 hr
[2] = system: Escherichia coli; details: Concentration 32 ug.mL-1;; ASSAY_TEST Inhibition of Bacterial Growth; detection method Absorption (OD600); MEDIA CAMHB; plate type 384well; NBS; CORNING #3640; time 18 hr

Cc1c(Cl)cccc1NC(=O)Cn1nc2c3c4c(sc3ncn2c1=O)CCCCC4
Inhibition [1]: 3.69%
Inhibition [2]: -0.38%

COc1ccc(NC(=O)Cn2nc3nc(Nc4ccc(F)cc4)ccn3c2=O)cc1Cl
Inhibition [1]: 5.78%
Inhibition [2]: -9.75%

COc1cccc(Oc2nccn3c(=O)n(CC(=O)Nc4cc(C)c(Cl)cc4OC)nc23)c1
Inhibition [1]: -12.26%
Inhibition [2]: -0.57%

COc1ccc(C)cc1NC(=O)Cn1nc2c(N3CCSCC3)nc3ccccc3n2c1=O
Inhibition [1]: 9.36%
Inhibition [2]: 0.1%

Cc1ccc(Sc2nccn3c(=O)n(CC(=O)Nc4ccccc4Br)nc23)c(C)c1
Inhibition [1]: -0.81%
Inhibition [2]: -13.84%

Cc1nnc2c(SCC(=O)Nc3ccc(C#N)cc3)nc3ccccc3n12
Inhibition [1]: -1.63%
Inhibition [2]: -2.61%

O=C(CSc1nnc2c(=O)n(-c3ccc(F)c(F)c3)ccn12)c1ccccc1Cl
Inhibition [1]: 3.6%
Inhibition [2]: -5.26%

Cc1ccc(-n2ccn3c(=O)n(Cc4ccc(Cl)cc4)nc3c2=O)cc1C
Inhibition [1]: 0.27%
Inhibition [2]: -1.91%

COc1ccc(-c2cc3c4nn(CC(=O)Nc5cc(OC)cc(OC)c5)c(=O)n4ccn3n2)cc1
Inhibition [1]: -11.7%
Inhibition [2]: -10.82%

CCc1ccc(N(Cc2ccc(C)cc2)S(=O)(=O)c2cccn3c(CC)nnc23)cc1
Inhibition [1]: 5.86%
Inhibition [2]: -4.79%

O=C(Cn1nc2ccc(-c3ccccc3)nn2c1=O)N1CCN(c2ccc(F)cc2)CC1
Inhibition [1]: 10.02%
Inhibition [2]: -0.36%

CCOc1ccc(-n2ccn3c(SCC(=O)c4cccc(OC)c4)nnc3c2=O)cc1
Inhibition [1]: 10.49%
Inhibition [2]: -5.2%

CC(C)c1ccc(NC(=O)Cn2nc3c(N4CCCCC4)nccn3c2=O)cc1
Inhibition [1]: -8.03%
Inhibition [2]: -4.05%

CCc1nnc2c(SCC(=O)Nc3ccc(C(C)=O)cc3)nc3ccccc3n12
Inhibition [1]: 4.71%
Inhibition [2]: 4.62%

CCCN(C)c1nccn2c(=O)n(CC(=O)Nc3cccc(Cl)c3F)nc12
Inhibition [1]: 4.66%
Inhibition [2]: 0.13%

COc1ccccc1NC(=O)Cn1nc2c3cc(-c4ccc(Cl)cc4)nn3ccn2c1=O
Inhibition [1]: 5.68%
Inhibition [2]: -3.99%

CCOc1ccccc1NC(=O)Cn1nc2c3c4c(sc3ncn2c1=O)CCCC4
Inhibition [1]: -4.82%
Inhibition [2]: -7.86%

COc1cccc(-n2ccn3c(SCC(=O)c4ccc(C)cc4C)nnc3c2=O)c1
Inhibition [1]: 12.17%
Inhibition [2]: -2.43%

O=C(Cn1nc2c(SCc3ccccc3)nccn2c1=O)NC1CCCCC1
Inhibition [1]: 7.46%
Inhibition [2]: -4.24%

O=C(Cn1nc2ccc(SCc3ccc(Cl)cc3)nn2c1=O)Nc1ccccc1
Inhibition [1]: 5.05%
Inhibition [2]: -4.3%

CCOc1ccc(-n2ccn3c(SCC(=O)Nc4ccc(F)cc4F)nnc3c2=O)cc1
Inhibition [1]: 5.96%
Inhibition [2]: 2.93%

CCOc1ccc(-c2nc(CSc3nc4ccccc4n4c(C)nnc34)c(C)o2)cc1
Inhibition [1]: 7.53%
Inhibition [2]: 1.84%

O=C(CCc1nnc2c(N3CCCCC3)nc3ccccc3n12)NCc1ccc(F)cc1
Inhibition [1]: 1.77%
Inhibition [2]: -4.75%

COc1ccc(-c2cc3c4nnc(SCC(=O)NCc5ccccc5)n4ccn3n2)cc1
Inhibition [1]: -8.9%
Inhibition [2]: -21.63%

CCC(C)NC(=O)CSc1nnc2c(=O)n(Cc3ccc(F)cc3)ccn12 (stereo not given)
Inhibition [1]: 1.4%
Inhibition [2]: -9%
